Test results as given in PubChem BioAssay.

Experiments:
[1] = tested on: Botulinum neurotoxin type F light chain protease (Clostridium botulinum); experiment: Clostridium botulinum type F light chain protease inhibitors, microsphere substrate cleavage, validation (AID 588459); conditions: multiplex microsphere protease substrate cleavage assay, flow cytometry; at 10 µM; hits give high values
[2] = biological target: Botulinum neurotoxin type A (Clostridium botulinum) (UniProt P0DPI0); experiment: BoNT/A light chain protease inhibitors, biochemical, multiplex microsphere flow cytometry, validation set (AID 588460); conditions: at 10 µM, hits give high values
[3] = biological target: Lethal factor (Bacillus anthracis) (UniProt P15917); experiment: Bacillus anthracis lethal factor inhibition, microsphere flow cytometry protease assay, validation at 10 µM (AID 588461); conditions: multiplex microsphere protease cleavage assay, hits give high values

Measured: inhibition

CC1(C)C(=O)OC(c2cccs2)C2(CCCCC2)C1=O (stereo not given)
inactive: [1] -2.1% | [2] -1.3% | [3] -6.2%

CN/C(=C/[N+](=O)[O-])NCCSCc1ccc(CN(C)C)o1
inactive: [1] 0.1% | [2] 0.1% | [3] -7.4%

CCC(=O)Oc1ccc(C(=O)Nc2ccc([N+](=O)[O-])cc2)cc1
inactive: [1] 2.3% | [2] -0.2% | [3] -3.6%

O=C(Nc1ccccc1C(=O)N1CCCCCC1)c1ccccc1Cl
inactive: [1] -2.3% | [2] 0% | [3] -1.1%

O=C(CC(NC(=O)OCc1ccccc1)C(=O)O)OCc1ccccc1 (stereo not given)
inactive: [1] -3.2% | [2] -2.1% | [3] 2.5%

CNCCCC1c2ccccc2C=Cc2ccccc21
inactive: [1] -5.9% | [2] -1.6% | [3] -1%

Cc1cc(Cl)cc2c1NC(=O)[C@]21[C@@H]2C(=O)N(Cc3ccccc3)C(=O)[C@@H]2[C@@H]2CCCN21
inactive: [1] 2.1% | [2] 1.7% | [3] 2.3%

CN(C)CCCN1c2ccccc2Sc2ccccc21
inactive: [1] -0.5% | [2] -0.5% | [3] -3.7%

CC1CCN(C(=O)Oc2ccccc2)CC1
inactive: [1] -2.4% | [2] -1.5% | [3] 3.8%

Cc1ccc(CSCC(=O)N2CCCC2)cc1
inactive: [1] 2.8% | [2] -0.3% | [3] 0%

COc1ccc2[nH]c3c(c2c1)CCNC3C1CC=C(C)CC1 (stereo not given)
inactive: [1] -1.7% | [2] 0.2% | [3] 3.8%

COc1cc(C2Nc3ccccc3C(=O)N2c2ccccc2)ccc1O (stereo not given)
inactive: [1] 0.9% | [2] 0% | [3] -4.4%

CN1/C(=C\C=Nc2ccccc2)C(C)(C)c2ccccc21
inactive: [1] -1.1% | [2] 0.8% | [3] -0.6%

Cc1ccsc1/C=N\NC(=O)c1ccc2c(c1)OCO2
inactive: [1] 2.9% | [2] 0.4% | [3] -1.3%

COc1cc(C=NCC2OCCc3ccccc32)cc(OC)c1 (stereo not given)
inactive: [1] 5.8% | [2] 0.3% | [3] 3.3%

Cc1ccc(C(CC(=O)NCc2ccco2)c2ccc(OC(C)C)cc2)cc1 (stereo not given)
inactive: [1] 0.4% | [2] -1.6% | [3] -4%

C[C@]12CCC(=O)C=C1[C@H](O)C[C@@H]1[C@@H]2[C@@H](O)C[C@@]2(C)[C@H]1CC[C@]2(O)C(=O)CO
inactive: [1] -0.1% | [2] -0.3% | [3] 4.2%

Cc1nc2ccccc2n1CC(O)Cn1c2ccccc2c2ccccc21 (stereo not given)
inactive: [1] 2.9% | [2] -0.1% | [3] -0.7%

COc1cc(C(=O)N/C(=C\c2cn(C)c3ccccc23)C(=O)NCCCO)cc(OC)c1OC
inactive: [1] 2% | [2] -1.2% | [3] -2.5%

CCOC(=O)c1ccc(N2C(=O)C(CC(=O)NC)N(CCc3ccc(OC)c(OC)c3)C2=S)cc1 (stereo not given)
inactive: [1] -0.6% | [2] -0.4% | [3] -10.1%

COc1ccc2[nH]c(=O)c3c(c2c1)OC(C)(C)C=C3
inactive: [1] 1.1% | [2] 0.3% | [3] -4.6%

Cn1c2ccc(CC(=O)O)cc2c2cc(CC(=O)O)ccc21
inactive: [1] 2.2% | [2] -0.6% | [3] 7.2%

CC(=O)OCC(=O)[C@@]1(OC(C)=O)[C@@H](C)C[C@H]2[C@@H]3C[C@H](F)C4=CC(=O)C=C[C@]4(C)[C@@]3(F)[C@@H](O)C[C@@]21C
inactive: [1] 1.6% | [2] 0.4% | [3] -0.9%

CC(=O)Nc1ccccc1C(=O)C(=O)Nc1ccccc1
inactive: [1] 2.1% | [2] 0.9% | [3] -1.5%

CC(C)C[C@H]1C(=O)N2CCC[C@H]2[C@]2(O)O[C@](NC(=O)[C@@H]3C=C4c5cccc6[nH]c(Br)c(c56)CC4N(C)C3)(C(C)C)C(=O)N12 (stereo not given in full)
inactive: [1] 5.1% | [2] 1.3% | [3] -5.6%

CCOC(=O)C(=Cc1ccccc1OC)C(=O)OCC
inactive: [1] -0.7% | [2] -2.6% | [3] -6.9%

O=c1[nH]c(Cc2ccccc2)nc2c1oc1ccccc12
inactive: [1] 4.2% | [2] 0.2% | [3] 8.7%

CC12CCC(C(=O)N3CCc4ccccc43)(CC1=O)C2(C)C (stereo not given)
inactive: [1] 0.6% | [2] -0.7% | [3] -0.2%

CC1(C)Oc2ccc(C#N)cc2[C@@H](N2CCCC2=O)[C@@H]1O
inactive: [1] 3% | [2] 0.5% | [3] 5.1%

COc1ccc(CCN(C)CC(=O)Nc2cc(C)nc3ccccc23)cc1OC
inactive: [1] 0.4% | [2] 0.9% | [3] -1.4%

O=C1N=c2ccccc2=C1c1[nH]c(=S)[nH]c1O
inactive: [1] 3.3% | [2] -0.7% | [3] 7%

COc1ccc(CCN=CC2=C(O)CC(C)(C)CC2=O)cc1
inactive: [1] 1.2% | [2] -0.7% | [3] -4.5%

COc1ccc(-c2noc(-c3ccccc3-c3ccccc3)n2)cc1
inactive: [1] -1.9% | [2] -0.7% | [3] -1.9%

CC(C)=CCC/C(C)=C/CC/C(C)=N/O
inactive: [1] -1.6% | [2] -0.4% | [3] 4.1%

COc1ccc(-n2cc(CNCc3cccnc3)c(-c3cccc(F)c3)n2)cc1
inactive: [1] -3.6% | [2] -0.7% | [3] -8.2%

COc1ccc(NC(=O)N2CCCCC2c2cccnc2)cc1 (stereo not given)
inactive: [1] 2.7% | [2] 0.7% | [3] -0.9%

Cc1ccc([N+](=O)[O-])cc1NC1OC(CO)C(O)C1O (stereo not given)
inactive: [1] 1.5% | [2] -1.1% | [3] -1.7%

COC(=O)[C@H]1[C@H]2C[C@@H]3c4[nH]c5cc(OC)ccc5c4CCN3C[C@H]2C[C@@H](OC(=O)c2ccc(N)cc2)[C@@H]1OC
inactive: [1] -4.7% | [2] -2.3% | [3] -32.8%

COc1ccc2[nH]c3c(c2c1)CCn1c-3nc2ccccc2c1=O
inactive: [1] 7% | [2] 2.2% | [3] 4.4%

CC(C)CC(NC(=O)CNC(=O)C1O[C@@H]2OC(C)(C)O[C@@H]2[C@H]2OC(C)(C)O[C@@H]12)C(=O)O (stereo not given in full)
inactive: [1] 2.8% | [2] -2% | [3] 2.8%

CCOC(=O)c1cnc2ccccc2c1NCCO
inactive: [1] -1.1% | [2] 0% | [3] 5.8%

CCCC(CCC)C(=O)OC1C[C@H]2CC[C@@H](C1)[N+]2(C)C (stereo not given in full)
inactive: [1] -1.1% | [2] 1% | [3] 2.3%

O=c1cc(CN2CCN(c3cccc(Cl)c3)CC2)c2cc(O)c(-c3ccccc3)cc2o1
inactive: [1] -1.3% | [2] -1.5% | [3] -0.5%

CC1(C)CC(=O)C(C2=NC(C)(C)Cc3ccccc32)=C(O)C1
inactive: [1] 0% | [2] 0.9% | [3] -0.4%

CCOC(=O)C1=C[C@]2(CC)CCCN3CCc4c(n1c1ccccc41)[C@@H]32
inactive: [1] 1.3% | [2] -0.9% | [3] -7.9%

O=C(Oc1ccc2c3c(c(=O)oc2c1)CCCC3)c1ccco1
inactive: [1] -0.9% | [2] -1.1% | [3] -3.9%

CC[n+]1c(C)sc2cc(C)ccc21
inactive: [1] 3.6% | [2] 1.9% | [3] -1.6%

CO[C@@H]1O[C@@H]2COC(c3ccccc3)O[C@@H]2[C@@H](OC)[C@@H]1O (stereo not given in full)
inactive: [1] 1.6% | [2] -0.6% | [3] 2.5%

Cc1cc(=O)oc2cc(OC(C)C(=O)NCC3CCCO3)ccc12 (stereo not given)
inactive: [1] 3% | [2] 0.9% | [3] -4.8%

Cc1ccc(C2=NOC(=O)/C2=C\C=C\c2ccccc2)cc1
inactive: [1] 2.1% | [2] 1% | [3] 0.5%

COc1cc(C(=O)CCN2CCC(c3ccccc3)C2)cc(OC)c1OC (stereo not given)
inactive: [1] 0.2% | [2] 1.9% | [3] 6.6%

CC(=O)OCC(=O)[C@H]1CC[C@H]2[C@@H]3CCC4=CC(=O)CC[C@]4(C)[C@H]3CC[C@]12C
inactive: [1] -5.8% | [2] -1.1% | [3] -5.7%

c1ccc2[nH]c(-c3cscn3)nc2c1
inactive: [1] 1.2% | [2] 0.1% | [3] -4%

COc1ccc(Cc2noc(CN(C)CCN3CCc4ccccc4C3)n2)cc1OC
inactive: [1] -1.9% | [2] -0.3% | [3] -7.4%

CC1CC(OC(=O)C(O)c2ccccc2)CC(C)(C)N1C (stereo not given)
inactive: [1] -2.4% | [2] -1.7% | [3] -6.1%

COc1ccc(-c2coc3cc(OC(=O)N4CCOCC4)ccc3c2=O)cc1
inactive: [1] 4.3% | [2] -1.4% | [3] -0.4%

COCCc1ccc(OCC(O)CNC(C)C)cc1 (stereo not given)
inactive: [1] -1.4% | [2] -1.4% | [3] -2.9%

CCOC(=O)C1=C(N)Oc2c(c(=O)[nH]c3ccccc23)C1c1ccccc1 (stereo not given)
inactive: [1] 0.4% | [2] 1.1% | [3] -1.6%

O=C(NC(=S)Nc1ccc2c(c1)OCCO2)c1ccccc1F
inactive: [1] 2.3% | [2] 0.4% | [3] -3%

COc1ccc(CCNC(=O)c2c(O)c3c([nH]c2=O)CCCC3)cc1
inactive: [1] 2.6% | [2] 0.3% | [3] -14.2%
